Holding throughout (set-up): species or system human, MV4-11 + K-562 + COLO205 + SK-N-BE2 + OVCAR-8
One test concerns AKT1. The note with it: read-out: apparent Kd, n = 1.
The test system of the next test is CSNK1D. The conditions noted are these: read-out: apparent Kd, compound concentrations: 100 nM and 1000 nM (sheet 'Samples'), n = 1.
A further test relates to CSNK1E. The note with it: read-out: apparent Kd, compound concentrations: 100 nM and 1000 nM (sheet 'Samples'), n = 1.
Another test concerns GSK3A. The conditions noted are these: read-out: apparent Kd, n = 1.
The test system of the next test is RIOK2. The note with it: read-out: apparent Kd, compound concentrations: 100 nM and 1000 nM (sheet 'Samples'), n = 1.
Another test has as its system AGK. The note with it: read-out: apparent Kd; compound concentrations: 100 nM and 1000 nM (sheet 'Samples'), CATDS: 7.7586701088880605E-2; n = 1.
Another test concerns JAK2. The conditions noted are these: read-out: apparent Kd; compound concentrations: 100 nM and 1000 nM (sheet 'Samples'), CATDS: 0.169567440751725; n = 1.
For the next test, the system named is MAPK14. The note with it: read-out: apparent Kd; compound concentrations: 100 nM and 1000 nM (sheet 'Samples'), CATDS: 0.109512285169825; n = 1.
The next test has as its system MAPK9. The conditions noted are these: read-out: apparent Kd, compound concentrations: 100 nM and 1000 nM (sheet 'Samples'), n = 1.
The next test has as its system MAPKAPK2. The conditions noted are these: read-out: apparent Kd; compound concentrations: 100 nM and 1000 nM (sheet 'Samples'), CATDS: 8.8585007822458595E-2; n = 1.
Another test relates to PKN3. The note with it: read-out: apparent Kd; compound concentrations: 100 nM and 1000 nM (sheet 'Samples'), CATDS: 8.9898852115076394E-2; n = 1.
A further test has as its system PRKD2. The conditions noted are these: read-out: apparent Kd; compound concentrations: 100 nM and 1000 nM (sheet 'Samples'), CATDS: 9.5055877721236803E-2; n = 1.
Another test concerns PRKD3. The conditions noted are these: read-out: apparent Kd; compound concentrations: 100 nM and 1000 nM (sheet 'Samples'), CATDS: 9.9429548898697998E-2; n = 1.
In a further test the test system is AKT2. The note with it: read-out: apparent Kd, n = 1.
The next test concerns CDK16. The note with it: read-out: apparent Kd; compound concentrations:100 nM and 1000 nM (sheet 'Samples'); n = 1.
A further test has as its system CDK6. The conditions noted are these: read-out: apparent Kd; compound concentrations:100 nM and 1000 nM (sheet 'Samples'); n = 1.
The next test deals with GSK3B. The note with it: read-out: apparent Kd; compound concentrations:100 nM and 1000 nM (sheet 'Samples'); n = 1.
The test system of a further test is MAP2K1. The note with it: read-out: apparent Kd; compound concentrations:100 nM and 1000 nM (sheet 'Samples'); n = 1.
Another test relates to MAP2K2. The conditions noted are these: read-out: apparent Kd, n = 1.
Another test concerns MAP3K1. The note with it: read-out: apparent Kd; compound concentrations:100 nM and 1000 nM (sheet 'Samples'); n = 1.
For another test, the system named is MYLK3. The conditions noted are these: read-out: apparent Kd, n = 1.
The test system of the next test is NLK. The conditions noted are these: read-out: apparent Kd; compound concentrations:100 nM and 1000 nM (sheet 'Samples'); n = 1.
In the next test the test system is NQO1. The note with it: read-out: apparent Kd, n = 1.
A further test relates to STK11. The note with it: read-out: apparent Kd; compound concentrations:100 nM and 1000 nM (sheet 'Samples'); n = 1.
The test system of another test is STK26. The conditions noted are these: read-out: apparent Kd; compound concentrations:100 nM and 1000 nM (sheet 'Samples'); n = 1.
The next test deals with TGFBR2. The note with it: read-out: apparent Kd; compound concentrations:100 nM and 1000 nM (sheet 'Samples'); n = 1.
A further test has as its system AKT3. The conditions noted are these: read-out: apparent Kd; compound concentrations: 100 nM and 1000 nM (sheet 'Samples'), CATDS: 0.150950387905983; n = 1.
In a further test the test system is ADRBK1. The conditions noted are these: read-out: apparent Kd; compound concentrations: 100 nM and 1000 nM (sheet 'Samples'), CATDS: 0.31449304008803602; n = 1.
The next test has as its system PRKACG. The conditions noted are these: read-out: apparent Kd; compound concentrations: 100 nM and 1000 nM (sheet 'Samples'), CATDS: 0.40146810270516797; n = 1.
Where [1] appears, read: compound concentrations:100 nM and 1000 nM (sheet 'Samples').

Read-outs that look alike come from different tables or passages of the source.

With `Clc1ccc(CNc2nccc(-c3cnn4ncccc34)n2)cc1` [GW781673X], the potency estimated from few doses is 1400 nM in the test on AKT1 (compound concentrations: 100 nM and 1000 nM (sheet 'Samples'), CATDS: 0.20624871442291401); 1290 nM in the test with CSNK1D (CATDS: 0.21502598337996101); 2140 nM in the test with CSNK1E (CATDS: 0.16970430448232399); 1130 nM in the test on GSK3A (compound concentrations: 100 nM and 1000 nM (sheet 'Samples'), CATDS: 0.23143029559655601); 1670 nM with RIOK2 (CATDS: 0.18913150983507701).

Take `OCCn1c(-c2ccncc2)c(-c2ccc(F)cc2)c2ncccc21` [RO1155798-000]: the potency estimated from few doses was 2000 nM with AGK; 582 nM with CSNK1D (CATDS: 0.14002934621816099); 1190 nM in the test on CSNK1E (CATDS: 9.5278515441506895E-2); 432 nM with JAK2; 897 nM in the test with MAPK14; 1460 nM with MAPK9 (CATDS: 8.7291809991309394E-2). Further, the potency estimated from few doses in the test on MAPKAPK2 was 1410 nM; with PKN3 it was 1360 nM; in the test on PRKD2, 1200 nM; with PRKD3, 1090 nM.

On to `O=C(Nc1n[nH]c2nc(-c3cccc(O)c3)ccc12)C1CC1` [SB-711805], for which the potency estimated from few doses was 1900 nM with AKT1 (setting [1]); 2070 nM in the test with AKT2 (setting [1]); 2150 nM with CDK16; 1880 nM with CDK6; 147 nM with GSK3A (setting [1]); 223 nM in the test with GSK3B. The potency estimated from few doses is 2170 nM in the test on MAP2K1; 2290 nM with MAP2K2 (setting [1]); 1840 nM in the test on MAP3K1; 1310 nM with MYLK3 (setting [1]); 1150 nM with NLK; 1330 nM with NQO1 (setting [1]). The results for the potency estimated from few doses with STK11, in the test on STK26 and in the test on TGFBR2 were 2400 nM, 2270 nM and 644 nM, respectively.

For `COc1cc2ncn(-c3cc(OCCc4ccccc4)c(C(N)=O)s3)c2cc1OC` [GSK204925A], the potency estimated from few doses in the test on AKT2 (compound concentrations: 100 nM and 1000 nM (sheet 'Samples'), CATDS: 0.131386999232284) is 2300 nM; in the test with AKT3, 1570 nM; in the test on MAP2K2 (compound concentrations: 100 nM and 1000 nM (sheet 'Samples'), CATDS: 0.14753696988114701), 1660 nM; with MYLK3 (compound concentrations: 100 nM and 1000 nM (sheet 'Samples'), CATDS: 0.56668098220649099) it was 137 nM; with NQO1 (compound concentrations: 100 nM and 1000 nM (sheet 'Samples'), CATDS: 0.17515611913919399), 1100 nM; with RIOK2 (CATDS: 0.13311346938063801) it was 2210 nM.

As to `COC(=O)c1c(-c2ccccc2)c2cc(OC)ccc2c(=O)n1Cc1ccccc1` [TPKI-97], the results for the potency estimated from few doses with ADRBK1, in the test with MAPK9 (CATDS: 0.30035248026311001) and with PRKACG were 1400 nM, 1550 nM and 872 nM, respectively.

The values above are taken from PMC11062922 (Nature Chemical Biology, 2023).
